According to PubChem BioAssay (NCI):
Compounds without any hit were thinned out: in the full panel of roughly 83,000, 20% have a hit.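 How to read the values: 0–100, growth inhibition (40 = 60% inhibited); 0, no net growth; -100 to 0, cell death (-40 = 40% of starting cells died; -100 = all dead).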 A number with no mark means an inactive call. The source made the active and inactive calls.

The molecules below were run on NCI-H522 lung (assay: NCI-60 one-dose screen, 48 h (100 = growth as untreated, 0 = no growth, -100 = all killed)). Conditions: 10 µM unless noted.
Experimental: Growth inhibition of the NCI-H522 human Non-Small Cell Lung tumor cell line is measured as a screen for anti-cancer activity. Cells are grown in 96 well plates and exposed to the test compound for 48 hours. Compounds are tested at a single concentration, which is 10^-5 M for most compounds. The reported endpoint is percent growth (GI% or GIPRCNT), where numbers from 0 - 100% represent growth inhibition, and numbers from -100% - 0 represent cell death. For example, a value of 40 represents 60% growth inhibition. A value of 0 means no net growth occurred over the course of the experiment. A value of -40 indicates 40% of cells at the beginning of the experiment died by the end of the experiment. A value of -100 means all cells are dead at the end of the experiment.
NCI-60 Human Tumor Cell Lines Screen was performed using the standard one-dose NCI protocol, which is described in more detail at https://dtp.cancer.gov/discovery_development/nci-60/default.htm.
Compounds with GIPRCNT values below 10 were considered active. Activity score was based on GIPRCNT using the following formula: […]
Score is 0 for GIPRCNT values of 100 or above, 50 for GIPRCNT values of 0, and 100 for GIPRCNT values of -100.

Compound | growth
CC1(C)N=C(N)N=C(N)N1c1ccc(S(=O)(=O)Nc2nccs2)cc1 | 91.1%
COc1ccc2cc(C(=O)N3CCC([C@@H](C)C(=O)NCc4ccc5c(c4)OCO5)CC3)[nH]c2c1 | -6.66% [50 µM] (active)
CCCCCc1ccc(S(=O)(=O)Nc2ccc3nc(N)oc3c2)cc1 | 43.7%
Oc1c(I)cc(I)cc1CN(Cc1ccccn1)Cc1ccccn1 | 11.5%
COc1ccc(Oc2ccc(/C=C/C(=O)c3cc4ccccc4oc3=O)cc2)cc1 | 65.1%
C=C1C(=O)O[C@H]2[C@H]1CC/C(COC(=O)/C=C\C(=O)NCc1ccc(Cn3c(=O)sn(CCCCl)c3=O)cc1)=C\CC[C@@]1(C)O[C@@H]21 | -12% (active)
COc1ccc(-c2cn(Cc3cc4ccccc4s3)nn2)cc1OCCN1CCCCC1 | 91.7%
CCN(CC)CCOc1ccc2c(-c3ccccc3)c(-c3ccc(OC)cc3)c(=O)oc2c1 | 66.8%
Cc1c(C(C)(C)O)cn2ncnc(Oc3ccc(NC(=O)Nc4ccc(Cl)c(C(F)(F)F)c4)c(F)c3)c12 | 39.9%
CC(O)CNC(Cc1ccccc1)c1ccc2c(c1)OCO2 (stereo not given) | 71.9%
CCOC(=O)C/C(=N\Nc1cc(=O)[nH]c2ccc(OC)cc12)C(=O)OCC | 109%
O=C(N/N=C/c1ccc(Cl)cc1)c1ccc(NC(=O)c2ccccn2)cc1 | 73.3%
COc1ccc2[nH]cc(-c3nonc3-c3c[nH]c4ccc(Br)cc34)c2c1 | 8.48% (active)
Brc1ccc(Nc2nc(Nc3cnc4ccccc4c3)c3[nH]cnc3n2)cc1 | 54.2%
COC(=O)[C@]1(C)CCC[C@]2(C)[C@H]3C[C@@H]4[C@H]5[C@@H]6CC/C(=N\OCC/C(N)=N/O)[C@H]5[C@@]3(CC[C@H]21)CC4(C(C)C)O6 | 54.7%
CS(=O)(=O)Nc1cc(-c2ccc3ncnc(Nc4ccc(F)c(Cl)c4)c3c2)ccc1Cl | 19%
COc1cc2c(c(OC)c1OC)C(=O)CC(c1cccc(C(=O)Nc3ccc(C#N)cc3)c1)O2 (stereo not given) | 46.8%
C#CCOc1cccc(Nc2ncnc3cc(NC(=O)CCl)ccc23)c1 | -76.1% (active)
COc1ccc2c(c1)oc1c(C)c3c(c(C)c12)C(=O)N(CCOS(C)(=O)=O)C3=O | 87.7%
CCOC(=O)c1[nH]cc2c1CCc1sc(Nc3ccccn3)nc1-2 | 66.2%

Compound | growth
CCCn1c(=S)sc2c(NNC(C)=O)nc(C)nc21 | 90.9%
C=CCN=c1sc(-c2ccc3ccccc3c2)cn1NC(=O)c1cc2ccc1CCc1ccc(cc1)CC2 | 76.4%
COc1cc(/C=C2\C(=O)N(CCCOc3cc(O)c4c(=O)cc(-c5ccccc5)oc4c3)c3ccccc32)cc(OC)c1O | 36.4%
Cc1ccc(NC(=O)c2cc3ccccc3cc2O)c(C)c1 | -1.58% (active)
CC/C(=C(/c1ccc(O)cc1)c1ccc(OCCN2CCCCC2)cc1)c1ccc(OC)cc1 | 74.7%
C=CN(C(=O)N1CCN(c2cc3c(cc2F)c(=O)c(C(=O)O)cn3C2CC2)CC1)c1nc(-c2ccccc2)cs1 | 81.4%
COCCn1cc(-c2nc(-c3cc4cccnc4n3C)cs2)c2ccccc21 | -6.38% (active)
CCOc1ccc(/C=C/C(=O)c2cccc(OCCCOc3cccc(C(=O)/C=C/c4ccc(OCC)cc4)c3)c2)cc1 | 74%
COC(=O)/C=C1/SC(=Nc2ccc(F)cc2)N(CCc2c[nH]c3ccc(O)cc23)C1=O | 23.6%
O=C(Nc1nc(Cl)nc(Nc2ccc(N3CCOCC3=O)cc2)n1)c1ccc(Cl)s1 | 81.1%
COC(=O)c1ccc2cc(OC)c(OC)cc2c1 | 98.9%
CCN(CC)CCOc1ccc(/C(=C(\C)Cc2ccc(OC)cc2)c2ccc(OC(=O)NCc3ccccc3)cc2)cc1 | 69.7%
Nc1ncccc1O | 61.4%
CC(=O)N1N=C(c2ccc(Nc3nc(Nc4ccc(F)cc4)nc(Nc4ccc(F)cc4)n3)cc2)CC1c1ccc(N(C)C)cc1 (stereo not given) | 46%
CCOC(=O)c1nnn(-c2no[n+]([O-])c2-c2ccc(OC)cc2)c1COc1cccc2cccnc12 | -52.7% (active)
OC1CSSC1Cn1cnc2c(Nc3ccc(OCc4cccc(F)c4)c(Cl)c3)ncnc21 (stereo not given) | -31.6% (active)
Cc1c2ccccc2nc2cc3c(cc12)[C@H]1CC[C@]2(C)C(=O)CC[C@H]2[C@@H]1CC3 | 81.6%
Cc1c(O)cc(-c2cnc(N/N=C/c3ccccc3)s2)c(O)c1C | 82.3%
COc1ccc(OC)c(Nc2nnc(-c3cc(OC)c(OC)c(OC)c3)o2)c1 | 76.6%
O=C1c2cccnc2C(=O)c2c1c(C(=O)OCCc1ccccn1)c1ccccn21 | -50.4% (active)
